aSyn 5UTR act – Activators via SNCA 5'UTR binding, MLPCN. alpha-synuclein 5'UTR reporter, activators screen. activity score, % (tested at 7.5 µM), hits read low. 300,000 tested, 7.1% active. AID 1814; in the data active = activity score below about -60%
Hits are given with their value; 0 = inactive. Not all results are given here.

SMILES | aSyn 5UTR act
NC(=O)c1c(NC(=O)c2ccncc2)sc2c1CCCC2 | -121
CC(=O)O[C@H]1C(=O)[C@@]2(C)[C@H]([C@H](OC(=O)c3ccccc3)[C@]3(O)C[C@H](OC(=O)[C@H](O)C(NC(=O)c4ccccc4)c4ccccc4)C(C)=C1C3(C)C)[C@]1(OC(C)=O)CO[C@@H]1C[C@@H]2O (stereo partly drawn) | 0
c1ccc2nc(-c3ccc(N4CCOCC4)cc3)ccc2c1 | 0
Cc1cc(Cl)ccc1NC(=S)Nc1ccccn1 | -91
COc1ccc(C(=O)Nc2ccc(NC(=O)C3CC3)nc2)cc1 | -86.9
Cc1nc2ccc(NC(=O)NCCCO)cc2s1 | -63.7
O=C(CSc1nc2ccc(Cl)cc2[nH]1)c1ccc2c(c1)OCO2 | -67.5
Cc1ccc(C)c(CNC(=O)Nc2ccccc2)c1 | -147
Cc1cc(C(=O)Nc2ccc3c(c2)OCO3)no1 | -107
CC1(C)Cc2c(sc(NC(=O)c3ccco3)c2C(=O)O)CO1 | -81
CC(C)(C)NC(=S)NNC(=O)c1ccc2ncccc2c1 | -133.8
CCC1CCc2c(sc(NC(=O)c3ccco3)c2C(N)=O)C1 (stereo not drawn) | -246
CC(=O)c1ccc(S(=O)(=O)N(Cc2cc3cc4c(cc3[nH]c2=O)OCCO4)CC2CCCO2)cc1 (stereo not drawn) | -179.7
CC(C)Oc1ccc(/C=N/NC(N)=S)cc1 | -116
O=C(COc1ccc(/C=N/NC(=O)c2cc3ccccc3o2)cc1Br)Nc1ccccc1 | 0
Cc1ccc(-n2ncc3ccccc3c2=O)cc1Cl | -143
CC1CCCCN1C(=O)CSc1nnc(-c2ccco2)o1 (stereo not drawn) | -135.7
COc1cccc(C(=O)NCCn2ccc3ccccc32)c1 | -119
Cc1[nH]n(-c2cccc(Cl)c2)c(=O)c1C=NCc1ccco1 | -134
Cc1c(CC(=O)NC(C)C)c(=O)oc2cc3c(cc12)CCC(C)(C)O3 | -78
Cc1ccc2c(c1)=C(c1sc(N(C)c3ccc(O)cc3)nc1O)C(=O)N=2 | -68.4
CCN(CC)CCCC(C)NC(=O)c1c(NC(=O)c2ccccc2)sc2c1CCCC2 (stereo not drawn) | -79
O=C(c1c(Cl)nc2sccn12)N(C(=O)c1c(Cl)nc2sccn12)c1ccc(Cl)cn1 | -195.5
COC(=O)c1ccc(OCc2cc(=O)n3ccsc3n2)cc1 | -134
Fc1ccc(CNc2ccccn2)cc1 | -78
SMILES | aSyn 5UTR act
Cc1csc(NC(=O)c2ccoc2C)n1 | -191
CCNC(=O)Nc1nc2ccccc2s1 | -96.8
O=C(Nc1ccccc1)c1cc2ccccc2c(=O)s1 | -209.4
CC(=O)Nc1ccc2nc(SCC(=O)Nc3ccc(N4CCOCC4)c(Cl)c3)sc2c1 | -142
O=C(Nc1ccc2oc(-c3cccnc3)nc2c1)c1ccc([N+](=O)[O-])o1 | -97
CC(=O)c1ccc(NC(=O)N2CCc3ccccc3C2)cc1 | -87
O=C(O)c1ccc(N/N=C/c2ccc(-c3ccc(Cl)cc3Cl)o2)cc1 | -62
CN(C)c1ccc(N=Cc2nc(-c3ccccc3)oc2OC(=O)c2cccc(Cl)c2)cc1 | -145.6
CCOc1ccccc1-n1c(CN2CCN(C(=O)c3ccco3)CC2)nc2ccccc2c1=O | 0
COCCSc1nnc(NC(=O)c2ccco2)s1 | -81
O=C(Nc1nc2ccccc2[nH]1)c1cc(F)cc(F)c1 | -148
COc1ccc(-c2nc3cc(C)ccn3c2NCc2ccc3c(c2)OCO3)cc1 | -112
Cc1ccc(C(=O)O/N=C(\N)Cc2ccc([N+](=O)[O-])cc2)c(Cl)c1 | -73
CC1(C)Cc2c(c(N3CCOCC3)nc3sc(C(=O)Nc4ccccc4)c(N)c23)CO1 | -74
N#Cc1cc2cc3c(cc2nc1SCC(=O)N1CCCC1)OCCO3 | -85
COc1cc(Cl)ccc1OCc1cc(C(=O)N(C)CCc2cnn(C)c2)no1 | -91
O=C1c2ccccc2NC(c2ccco2)N1/N=C/c1ccco1 (stereo not drawn) | -92
COc1ncccc1-c1nnn(-c2ccccc2Br)n1 | -88
CCn1cc(Br)c(C(=O)Nc2ccc(F)c(Cl)c2)n1 | -110
CCn1nnc2cc(C(=O)NCCc3ccccc3F)ccc21 | 0
CCN1CCN(Cc2ccc(NC(=O)Nc3ccc(SC)cc3)cc2)CC1 | -103
COc1ccc(/C=N/NC(=O)c2ccc[nH]2)cc1 | -147.1
Cc1cc(/C=N/Nc2nc(N)ncc2[N+](=O)[O-])c(C)n1-c1cccc(C(F)(F)F)c1 | -116.9
Fc1ccccc1CSc1nc2ncc(Br)cc2[nH]1 | -127
Cc1cccc(C)c1OCc1cc(C(=O)N2CCN(c3ccc(F)cc3)CC2)no1 | -72.5
SMILES | aSyn 5UTR act
COc1cc(/C=C(/C#N)C(=O)Nc2ccccc2)c(Br)cc1OCc1ccc(C(=O)O)cc1 | -67
COC(=O)C1C(O)=C(C=Nc2ccc3ccccc3c2)C(=O)CC1(C)C (stereo not drawn) | -75
O=C(/C=C/c1ccc(Cl)cc1)NCCc1ccccc1 | -66.5
Oc1sc(C=Nc2ccc(F)cc2)c2ccccc12 | -227
O=c1nc(/C=C/c2ccc(O)c(O)c2)oc2ccccc12 | -159
CCCCCCCCCn1c2c(c(=N)c3c1CCC3)CCCC2 | 0
O=C(/C=C/NCc1cccnc1)c1ccc(Br)cc1 | -66
Cc1ccsc1C(=O)OCC(=O)NCCC1=CCCCC1 | -81.0
COc1ccc(Br)c(C(=O)Nc2nc3ccccc3[nH]2)c1 | -87
O=C(CCCN1C(=O)/C(=C/c2ccc3c(c2)OCO3)SC1=S)Nc1cccc(C(=O)O)c1 | 0
O=[N+]([O-])c1ccccc1OCCCOc1cccc2cccnc12 | -96.3
COc1ccc(-c2csc(-n3ncc(C(=O)O)c3C(F)(F)F)n2)cc1 | -76.3
O=C(CSc1nnc(-c2ccc(C(F)(F)F)cn2)o1)Nc1ccccc1Cl | -98
CCc1ccc(NC(=O)c2sccc2-n2cccc2)cc1 | -64
Cc1csc(NC(=O)c2cnccn2)n1 | -105
Cc1ccc2c(COC(=O)c3ccc(NC(=O)CC#N)cc3)cc(=O)oc2c1C | -69
C(=C\c1ccccc1)/C=N/N1CCN(Cc2ccccc2)CC1 | -74
Cc1cccc2c1OCC/C2=N\NC(=O)COc1ccccc1Cl | -79
Cc1ccc(NC(=O)N2CCc3ccccc3C2)cc1C | -152.1
COc1ccc(S(=O)(=O)Oc2ccc3ccccc3c2)cc1 | -92.9
Cc1ccc2oc(C(=O)N3CCCCCC3)c(C)c2c1 | -78
COc1ccccc1NC(=O)c1ccc([N+](=O)[O-])o1 | -98.1
Cc1ccc2cc(NC(=O)c3cccc(F)c3)ccc2n1 | -78.8
CCC(C)NS(=O)(=O)c1ccc(NC(=O)C(Sc2ccccc2)c2ccccc2)cc1 (stereo not drawn) | 0
COc1ccc(C(=O)Nc2ccccc2C(=O)O)cc1Cl | -123.1
SMILES | aSyn 5UTR act
O=C(NCc1ccccc1)c1cc(-c2ccco2)on1 | -97
CCN(C(=O)CSc1cc(C)c2cccc(C)c2n1)C1CCS(=O)(=O)C1 (stereo not drawn) | -79.6
CCCCCOc1ccc(CN2CCOCC2)cc1Cl | -154
CN(C)c1ccc(-c2ccccc2)nn1 | -148.3
Cc1ccccc1OC(C)C(=O)Nc1ccc2c(c1)OCCO2 (stereo not drawn) | -71
COCCCn1c(C(=O)N2CC(C)OC(C)C2)cc2c(=O)n3cccc(C)c3nc21 (stereo not drawn) | -71.4
COc1ccc(N2CCN(C(=O)CSc3ncccc3-c3nc4ccccc4[nH]3)CC2)cc1 | -114
CCOC(=O)c1ccc2nc(C)c(CCC(C)=O)c(Cl)c2c1 | -108
Cn1cnnc1SCC(=O)c1ccc2c(c1)CCCC2 | -71
Cc1ccc(C)c(-c2[nH]ncc2CN2CCCC(CO)(Cc3ccccc3C)C2)c1 (stereo not drawn) | 0
COc1ccc(/C=C/C(=O)N2CCCc3ccccc32)cc1 | -93
Cc1csc2ncc(C(=O)Nc3ccc4c(c3)OCCO4)c(=O)n12 | -169.2
CCOc1cc(CNCCc2ccc(S(N)(=O)=O)cc2)ccc1OCc1ccc(Cl)cc1 | 0
Cc1ccc(-c2ccc(SCC(=O)N3CCN(c4ccccc4)CC3)nn2)cc1 | -91
Cn1cc(Cl)c(C(=O)Nc2cccc(Cl)c2Cl)n1 | -155
CN(CCC#N)C(=O)CSc1ncnc2sc(-c3ccccc3)cc12 | -106
Cc1ccc(NC(=S)NNC(=S)Nc2ccc(C)cc2C)cc1 | 0
c1ccc(OCCSc2nnnn2-c2ccccc2)cc1 | -86
O=C(Cc1ccccc1)Nc1ccc(NC(=O)c2ccco2)nc1 | -148.6
CCOC(=O)c1sc(=NC(=O)c2cccs2)n(C)c1C | -122
CCOc1ccc(/C=N/NC(=O)Cc2cccs2)cc1 | -84.6
CC(=C/c1ccccc1)/C=N/NC(=O)c1cnccn1 | -190

Compound activity (PubChem BioAssay)
